# Results filed as inconclusive are left out. Some structures have more than one record in an assay (separate samples or runs), and their calls can disagree. The source made the active and inactive calls. Calls come from the whole dose curve; as a rule, active = well fitted inhibition curve with a large enough effect; inconclusive = small, poorly fitted or top-dose-only effect; inactive = no such curve, though single readings can be large or run the other way.
# Biological target: Muscarinic acetylcholine receptor M1 (Rattus norvegicus) (UniProt P08482)
# Assay: qHTS Assay for Antagonists of Acetylcholine Muscarinic M1 Receptor: Kinetic Measurement of Intracellular Calcium Response (AID 943); note: nearly all actives have a fitted effect of over 75% in size
# Details: M1-expressing cells, kinetic intracellular calcium fluorescence; series mostly up to 35.3 µM; activity change, negative = inhibition: at the top concentration
# Description: NIH Molecular Libraries Screening Centers Network [MLSCN]
# NIH Chemical Genomics Center [NCGC]
# Acetylcholine muscarinic M1 receptor is a G-protein coupled receptor (GPCR) coupling to the Gq G protein. It is mainly expressed in brain and functionally related to the learning and memory processes. The agonists of this receptor have the potential for the treatment of Alzheimer's disease and cognitive impairments associated with Schizophrenia. Upon an activation of the M1 receptor, phosholipase C (PLC) is activated to produce inositol 1,4,5-trisphosphate (IP3) and diacyl glycerol (DAG) resulting in increase of intracellular free Ca2+ and activation of protein kinase C (PKC). The increase of intracellular calcium can be measured by the fluorescent calcium dyes, Fluo-3 and Fluo-4, using a fluorescence kinetic plate reader.
# We have obtained a M1-CHO cell line transfected with rat acetylcholine M1 receptor and optimized a calcium assay with this cell line for compound screening as a counter-screen assay for other Gq-coupled GPCRs.
# NCGC Assay Protocol Summary:
# The CHO-M1 (CHO-M1) cell line transfected with the rat acetylcholine muscarinic M1 receptor was obtained from ATCC. The cells were maintained in call culture flasks with F12 Kaighn's media (Invitrogen) supplemented with 10 % FBS, 100 units/ml penicillin, 100 ug/ml streptomycin and 250 ug/ml geneticin (Invitrogen) at 37C, 5 % CO2 in a humidified atmosphere. At 90-95 % confluence, the cells were then detached in 15 ml […] % trypsin by 3 minutes incubation at 37C and centrifuged at 1000 RPM to remove the trypsin solution. The resulting cell pellet was resuspended in the cell freezing media containing 10 % DMSO (Invitrogen) at a density of 4 x 10^7 cells/ml. The aliquots of cells at 0.5 - 1 ml per vial were frozen down slowly at 1 degree C/min using a Cryo 1 degree C freezing container in the presence of isopropanol (Nalgene Nunc, Rochster, NY) overnight in a -80C freezer. The frozen cells were then transferred to liquid nitrogen for the storage up to one year.
# The resuspended frozen cells were plated at 3 ul/well with 2000 cells in the black, tissue culture treated, clear bottom 1536-well plates. After overnight incubation at 37C, 5% CO2, 2.5 ul/well no-wash calcium dye (containing Fluo-4, BD Biosciences) were loaded and incubated at 37C, 5 % CO2 for 1 hour followed by a 10 min incubation with 20 nl compound in DMSO solution. The assay plates were then placed onto the kinetic fluorescence plate reader (FDSS-7000, Hamamatsu) for a measurement of the kinetic changes in intracellular free calcium. The basal fluorescence signal was measured for 6 times at 1 Hz followed by an addition of 1 ul of carbachol and continued 4 min measurement. The results were calculated as the maximal signal (peak) divided by the minimal signal (basal).
# 1536-well assay protocol:
# (1) 3 ul/well containing 2000 M1-CHO cells in 1536 tissue culture treated black/clear bottom plate
# (3) Add 1ul/well calcium dye (from no-wash calcium dye kit, BD Biosciences) containing […]
# (4) Incubate 1 hour at 37C with 5% CO2
# (5) Add 20 nl compound diluted in DMSO
# (6) Incubate 10 minutes at the room temp
# (7) Place the plate in FDSS-7000 instrument (Ex = 480 nm and […])
# #- read the assay plate 6 times at 1 Hz for basal signal
# #- add 1 ul/well EC80 carbachol (100 nM final)
# #- continuously read the assay plate for 4 min at 1 Hz
# Keywords: acetylcholine muscarinic M1 receptor, calcium kinetic assay, Fluo-4, high throughput screening, MLSMR, MLSCN, NIH Roadmap, qHTS and NCGC
# Muscarinic acetylcholine receptor M1 (Rattus norvegicus), sequence (P08482 whole entry, looked up): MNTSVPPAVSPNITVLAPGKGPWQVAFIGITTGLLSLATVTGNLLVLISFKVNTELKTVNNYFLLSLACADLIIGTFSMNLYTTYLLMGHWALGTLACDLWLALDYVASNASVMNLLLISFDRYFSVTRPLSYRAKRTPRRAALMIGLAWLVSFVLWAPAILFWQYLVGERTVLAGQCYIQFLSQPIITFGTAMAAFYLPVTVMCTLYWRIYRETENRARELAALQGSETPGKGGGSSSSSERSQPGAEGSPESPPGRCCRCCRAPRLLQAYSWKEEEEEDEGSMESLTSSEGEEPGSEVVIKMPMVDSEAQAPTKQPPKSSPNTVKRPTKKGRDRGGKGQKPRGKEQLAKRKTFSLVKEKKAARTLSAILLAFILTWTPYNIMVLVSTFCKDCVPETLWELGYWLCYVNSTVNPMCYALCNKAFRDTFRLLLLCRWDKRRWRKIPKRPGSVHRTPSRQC
SMILES,"activity change, negative = inhibition",Potency
C[N+](C)(C)CC#CCOC(=O)Nc1cccc(Cl)c1,29.9% (inactive),–
Nc1ccc(CCN2CCN(c3cccc(C(F)(F)F)c3)CC2)cc1,–,11.2 µM (active)
CNC(=O)OCC[N+](C)(C)C,-6.01% (inactive),–
COc1ccc2[nH]c3c(c2c1)CCNC3,1.07% (inactive),–
COc1ccc2[nH]cc(CCN)c2c1,-23.5% (inactive),–
O=C1C=CC(=O)C=C1,-30.4% (inactive),–
CCCn1c(=O)c2[nH]c(C3CCCC3)nc2n(CCCOC(=O)c2ccc(S(=O)(=O)F)cc2)c1=O,–,5.01 µM (active)
COc1ccc2c(c1)/C(=C/c1cnc[nH]1)C(=O)N2,-40.2% (inactive),–
Cc1sc2ccccc2c1CC1=NCCN1,-7.68% (inactive),–
O=C(O)c1cc[c]([Hg][Cl])cc1,-21.4% (inactive),–
OCc1cnc[nH]1,-27% (inactive),–
NNC(=O)c1ccc(O)cc1,-43.3% (inactive),–
C[C@@H]1[C@@H]2Cc3ccc(O)cc3[C@@]1(C)CCN2CC1CC1,–,14.1 µM (active)
Cc1c2ccncc2c(C)c2c1[nH]c1ccccc12,-24% (inactive),–
NCCCP(=O)(O)O,-26.3% (inactive),–
O=P(O)(O)C(Cl)(Cl)P(=O)(O)O,-29.5% (inactive),–

SMILES,"activity change, negative = inhibition",Potency
N#CCCN,-38.9% (inactive),–
C[C@@H]1O[C@H](C[N+](C)(C)C)CS1,-0.377% (inactive),–
NC(=O)CI,-19.4% (inactive),–
CCCN(CCC)[C@H]1CCc2c(F)ccc(O)c2C1,–,6.31 µM (active)
CP(=O)(O)C1=CCNCC1,-23.3% (inactive),–
O=[N+]([O-])c1cc(O)c(O)c([N+](=O)[O-])c1,-58% (inactive),–
Clc1cc(I)cc(Cl)c1NC1=NCCN1,–,15.8 µM (active)
NC(=O)c1cc(N2CC2)c([N+](=O)[O-])cc1[N+](=O)[O-],-26.3% (inactive),–
O=S1(=O)N(CCN2CC=C(c3c[nH]c4cc(F)ccc34)CC2)c2cccc3c2N1CCC3,–,15.8 µM (active)
Cc1[nH]c2ccc(O)cc2c1CCN,-33% (inactive),–
CCCN(CCC)C1Cc2cc(OC)c(OC)cc2C1,–,1.26 µM (active)
CCCN(CCC)[C@@H]1CCc2cccc(O)c2C1,–,3.98 µM (active) and inactive
O=c1c2ccccc2[se]n1-c1ccccc1,-20.4% (inactive),–
CN(N=O)c1cc(O)ccc1O,9.62% (inactive),–
C[N+](C)(C)CC#CCN1CCCC1=O,5.59% (inactive),–

# From PubChem BioAssay (NCATS)
